From PubChem BioAssay AID485364 (National Center for Advancing Translational Sciences (NCATS), 2010)
Out of some 360,000 compounds screened, about 11,000 (3.1%) were called active. About 4% were inconclusive and are not listed. The call rests on the fitted dose curve; in most records, active means well fitted inhibition curve with a large enough effect; inconclusive means small, poorly fitted or top-dose-only effect; inactive means no such curve, though single readings can be large or run the other way. Many of the other results were omitted from the sample, so actives are more common in it than they were.

What follows are compounds tested against Schistosoma mansoni thioredoxin glutathione reductase (TGR) (UniProt Q962Y6) (assay: qHTS Assay for the Inhibitors of Schistosoma Mansoni Peroxiredoxins). Conditions: purified TGR, DTNB reduction, TNB absorbance 405 nm; series mostly up to 114 µM; activity change, negative = inhibition: at the top concentration.
Method in brief: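 First, TGR (20 nM dispensed) and NADPH were mixed with compound. Second, a 15 min room-temperature incubation followed. Third, further NADPH and then DTNB were added to start the reaction. Finally, TNB absorbance was monitored kinetically.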
Further: nearly all actives have a fitted effect of over 60% in size.
On the % scale 0 is the no-effect control and ±100 the full control effect; potency means the concentration at half of the fitted maximal effect.

Row | SMILES | activity change, negative = inhibition | Potency
1 | CCCCC12CN3CC(C)(CN(C1)C3c1ccc(O)c(OC)c1)C2=O (stereo unspecified) | -4.55% (inactive) | –
2 | Cc1cccc(NC(=O)N2CCC(CN3CCc4ccccc4C3)CC2)c1C | 2.98% (inactive) | –
3 | Cc1ccc(OCCSc2nc3ccc(NC(=O)COc4ccc(C)cc4)cc3s2)cc1 | 1.48% (inactive) | –
4 | CCOC(=O)c1c(NC(=O)CSc2nnc(CN3CCOCC3)n2C)sc2c1CCCC2 | -34.2% (inactive) | –
5 | CC(OC(=O)c1ccc2ccccc2n1)C(=O)c1ccccc1 (stereo unspecified) | -3.31% [at 57.1 µM] (inactive) | –
6 | Cc1cc(C)c2[nH]c(=O)c(C(c3nnnn3Cc3ccc4c(c3)OCO4)N3CCCC3)cc2c1 (stereo unspecified) | – | 15.8 µM (active)
7 | O=C(CSC1CC(=O)N(CCc2ccccc2)C1=O)Nc1ccc(Cl)cc1 (stereo unspecified) | -3.43% (inactive) | –
8 | O=C(NCCc1ccccc1)C(=O)NCC(c1ccco1)S(=O)(=O)c1ccccc1 (stereo unspecified) | -18.7% (inactive) | –
9 | Cc1ccc2[nH]c3c(=O)n(CC(=O)NC(C)C)ncc3c2c1 | -3.07% (inactive) | –
10 | COC(=O)CC1Oc2ccccc2-n2cc(-c3ccccc3)nc21 (stereo unspecified) | 7.28% (inactive) | –
11 | COc1ccc(C2C(C(C)=O)=C(O)C(=O)N2c2nccs2)cc1 (stereo unspecified) | -6.73% (inactive) | –
12 | COc1ccc(N(C)C(=O)C2CCN(S(=O)(=O)c3cc(Br)cc4c3N(C(C)=O)CC4)CC2)cc1 | 4.51% (inactive) | –
13 | Cc1cccn2c(=O)c3cc(C(=O)NCCN4CCOCC4)c(=N)n(Cc4cccnc4)c3nc12 | -32.4% (inactive) | –
14 | O=C(NC1CCCC1)c1cc(-c2ccccc2)on1 | 3.07% (inactive) | –
15 | CCOC(=O)C1CCCN(C(=O)c2cccc(S(=O)(=O)N3CCOCC3)c2)C1 (stereo unspecified) | -2.13% (inactive) | –
16 | COc1ccc(C2C(=O)N(C3CCCCCC3)CC(=O)N2CCc2ccc(Cl)cc2)cc1OC (stereo unspecified) | 8.56% (inactive) | –
17 | COc1cccc(NC(=O)COC(=O)/C=C/c2ccco2)c1 | – | 31.6 µM (active)
18 | CCOC(=O)C(NC(=O)CC(C)C)(Nc1sc2c(c1C(N)=O)CCCC2)C(F)(F)F (stereo unspecified) | -18.7% (inactive) | –
19 | Cc1ccc(C)c(CNC(=O)c2cc3ccccn3n2)c1 | 2.27% (inactive) | –
20 | COc1ccc(-c2nn(CC(=O)NC3CCCC3)c3c2cnc2ccc(F)cc23)cc1 | -3.89% (inactive) | –
21 | CCN1C(=O)[C@@H]2[C@@H](c3ccc(-c4ccccc4)cc3)N3CCCC[C@@]3(C(=O)OC)[C@@H]2C1=O | – | 35.5 µM (active)
22 | COc1ccc(-c2nc3ccccc3o2)cc1NC(=O)c1cc([N+](=O)[O-])ccc1N1CCOCC1 | 3.13% (inactive) | –
23 | COc1ccc(Cc2nc3ccc(C(=O)NCc4ccc(OC)cc4OC)cc3o2)cc1 | -3.16% (inactive) | –
24 | CCOC(=O)C(Cc1ccccc1)NC(=O)CCc1c(C)nc2c(c(C)nn2-c2ccc(C)c(C)c2)c1C (stereo unspecified) | 5.29% (inactive) | –

Row | SMILES | activity change, negative = inhibition | Potency
25 | CC1CCN(C(=O)Cn2c(=O)n(-c3ccc(Cl)cc3)c(=O)c3c4c(sc32)CCC4)CC1 | -2.87% (inactive) | –
26 | CCCCn1c(SCC(=O)N2CCCC2=O)nc2cc(S(N)(=O)=O)ccc21 | -10.3% (inactive) | –
27 | CCCCN(C)CCCNC(=O)CN1N=C(c2ccc(OC)cc2)CCC1=O | 2.84% (inactive) | –
28 | CCOCCCNC(=S)Nc1ccc2nc(N3CCN(CC)CC3)cc(C)c2c1 | – | 50.1 µM (active)
29 | COc1cccc(CNC(=O)C(NS(=O)(=O)c2ccc3nc(C)sc3c2)C(C)C)c1 (stereo unspecified) | 6.17% (inactive) | –
30 | O=C(COC(=O)[C@H](Cc1ccccc1)NC(=O)c1cccs1)Nc1cc(F)ccc1F | 2.43% (inactive) | –
31 | CCOc1ccc(NCCC(=O)c2ccc3c(c2)OCO3)cc1 | – | 1.41 µM (active)
32 | CCOc1ccccc1NC(=O)CN1CCCN(Cc2cccc(Cl)c2)S1(=O)=O | 5.08% (inactive) | –
33 | CCN(c1ccc(Cl)cc1)S(=O)(=O)c1nnc(NC(=O)c2ccco2)s1 | 6.5% (inactive) | –
34 | C[C@@H]1C[C@@H]2O[C@H]2/C=C\C=C\C(=O)Cc2c(Cl)c(O)cc(O)c2C(=O)O1 | – | 4.47 µM (active)
35 | COc1ccc(S(=O)(=O)NCCSc2nnnn2-c2ccccc2)cc1 | 1.78% (inactive) | –
36 | CCOc1ccccc1CNC(=O)C1CCCN(S(=O)(=O)c2ccc3c(ccn3C)c2)C1 (stereo unspecified) | 2.74% (inactive) | –
37 | CCOc1ccccc1NC(=O)CN1CCN(S(=O)(=O)c2ccc(Br)cc2)CC1 | -1.12% (inactive) | –
38 | Cc1cc(C)n2nc(CNS(=O)(=O)c3c(F)c(F)c(F)c(F)c3F)nc2n1 | – | 17.8 µM (active)
39 | COc1ccc(N2C(=O)CC(SC(C)C)C2=O)cc1 (stereo unspecified) | -11.8% (inactive) | –
40 | Cc1ccc(CNC(=O)C2CCCN2S(=O)(=O)c2ccc3c(c2)C(C)(C)C(=O)N3C)cc1 (stereo unspecified) | 1.2% (inactive) | –
41 | CC(C)c1ccc(NC(=O)Cn2nnc(C(=O)NCCc3ccccc3)c2N)cc1 | 0.776% (inactive) | –
42 | CCOc1[nH]n(-c2ccc(Cl)cc2)c(=O)c1C=Nc1ccc(O)cc1 | 4.95% (inactive) | –
43 | Cc1ccc(-c2nn(-c3ccccc3)cc2CN(Cc2ccccc2)C(=O)CCC(=O)O)o1 | – | 7.94 µM (active)
44 | Cc1cc(C)c2c(n1)nn1c(-n3ccnc3)cc(C)nc21 | – | 35.5 µM (active)
45 | Cc1ccc(-n2nnnc2CNC(=O)c2ccccc2C)cc1C | 13% (inactive) | –
46 | CCOc1ccc(N(CC)C(=O)c2noc3c2COc2ccc(C)cc2-3)cc1 | -10.9% (inactive) | –
47 | CN(C(=O)COC(=O)c1cc(-c2ccco2)nc2ccccc12)C1CCS(=O)(=O)C1 (stereo unspecified) | – | 3.55 µM (active)
48 | COc1ccc(OC)c(NC(=O)CSC2=Nc3ccccc3C3=NC(CC(=O)NCCc4ccccc4)C(=O)N23)c1 (stereo unspecified) | -2.58% (inactive) | –

Row | SMILES | activity change, negative = inhibition | Potency
49 | COc1ccc(CNC(=O)COC(=O)/C=C/c2ccc(S(=O)(=O)N3CCOCC3)cc2)cc1 | 4.4% (inactive) | –
50 | CC1=C/C(=N\OS(=O)(=O)c2ccccc2)C=CC1=O | – | 2.24 µM (active)
51 | COc1ccc(N2C(=O)CC(Nc3ccc(F)cc3)C2=O)c([N+](=O)[O-])c1 (stereo unspecified) | -14.2% (inactive) | –
52 | Nc1nc(SCC(=O)Nc2ccc(Cl)c([N+](=O)[O-])c2)n[nH]1 | -2.15% (inactive) | –
53 | CC(C)Cn1c(=O)c2ccccc2n2c(CCC(=O)N3CCN(c4cccc(Cl)c4)CC3)nnc12 | 6.71% (inactive) | –
54 | O=C(NC1CCCC1)C(c1ccco1)N(C(=O)c1ccco1)c1ccc(F)cc1 (stereo unspecified) | 0.474% (inactive) | –
55 | CC(=O)c1ccc(S(=O)(=O)Nc2ccc(C(=O)NCC(c3ccccc3)N(C)C)cc2)cc1 (stereo unspecified) | – | 14.1 µM (active)
56 | CCc1cc(C(N)=O)c(NC(=O)c2ccc(OC)cc2)s1 | 3.99% (inactive) | –
57 | Cc1cccc(NC(=O)CSc2nc(-c3ccco3)cc(C(F)(F)F)n2)c1C | 12.2% (inactive) | –
58 | COc1ccc(Nc2cc(C(=O)NCCCN(C)c3ccccc3)c3ccccc3n2)c(OC)c1 | 9.2% (inactive) | –
59 | Cc1cccc(NC(=O)C2CCCN2S(=O)(=O)c2cccc3nsnc23)c1C (stereo unspecified) | 10.6% (inactive) | –
60 | CCn1c(NC(=O)c2ccccc2)c(-c2cccs2)c(=O)c2ccccc21 | 0.42% (inactive) | –
61 | CCOC(=O)c1c(S(=O)(=O)N2CCCC(C(=O)NCc3cccc(C)c3)C2)c(C)n(C)c1C (stereo unspecified) | 7.51% (inactive) | –
62 | O=C1CC(c2nnc(Cc3ccc(Cl)cc3)o2)CN1c1ccccc1 (stereo unspecified) | 3.72% (inactive) | –
63 | COCCNC(=O)c1ccc2c(c1)N=C(C)c1cc(C)ccc1S2 | 6.6% (inactive) | –
64 | O=C(CCCOc1ccccc1)NCc1ccco1 | 8.7% (inactive) | –
65 | COc1ccc(-c2noc(-c3ccc(N4CCN(c5ccccc5)CC4)c([N+](=O)[O-])c3)n2)cc1OC | -19% (inactive) | –
66 | O=C(CN1CCN(S(=O)(=O)c2cc(Cl)ccc2Cl)CC1)c1ccc(O)c(O)c1 | – | 17.8 µM (active)
67 | O=C1CSC(=S)N1/N=C/c1ccc(O)c([N+](=O)[O-])c1 | – | 3.55 µM (active)
68 | CC1CSc2nnc(CCc3ccccc3)n21 (stereo unspecified) | -29.9% (inactive) | –
69 | N#CCCN1CCN(S(=O)(=O)c2ccc(S(=O)(=O)N3CCCC3)cc2)CC1 | 5.99% (inactive) | –
70 | COc1ccc(S(=O)(=O)Nc2ccc3oc(C)c(C(C)=O)c3c2)cc1 | -27.8% (inactive) | –
71 | CCC1Oc2ccc(Cl)cc2N(CC(=O)O)C1=O (stereo unspecified) | 0.128% (inactive) | –
72 | CC(=O)N1CCCc2ccc(NS(=O)(=O)c3ccc(F)cc3F)cc21 | -1.51% (inactive) | –

Row | SMILES | activity change, negative = inhibition | Potency
73 | Cc1cccc2nc(-c3ccc(Cl)s3)c(Nc3ccc4c(c3)OCCO4)n12 | 2.96% (inactive) | –
74 | C=C(C)CNC(=S)Nc1ccc(S(=O)(=O)Nc2cnc3ccccc3n2)cc1 | – | 11.2 µM (active)
75 | CCOc1ccc(N(Cc2ccccc2)C(=O)c2nc(SCC)ncc2Cl)cc1 | 8.83% (inactive) | –
76 | Cc1cccc(NC(=O)Cn2nc(-c3ccc(Cl)cc3)c3ccccc3c2=O)c1 | 9.04% (inactive) | –
77 | O=C(C1CCCO1)N1CCC(c2nc3ccccc3[nH]2)CC1 (stereo unspecified) | 0.672% (inactive) | –
78 | Cc1ccc(C)c(Cn2c(=O)n(CCC(=O)NCc3ccc4c(c3)OCO4)c(=O)c3sccc32)c1 | 6.76% (inactive) | –
79 | COc1cccc(NC(=O)Nc2ccc3c(c2)N(C)C(=O)c2ccccc2S3)c1 | 5.44% (inactive) | –
80 | CC1=C(C/C=C(\C)CCCC(C)CCCC(C)CCCC(C)C)C(=O)c2ccccc2C1=O (stereo unspecified) | – | 28.2 µM (active)
81 | CCOC(=O)c1c(N)n(-c2cccc(C)c2C)c2nc3ccccc3nc12 | 1.92% (inactive) | –
82 | CCc1ccc(S(=O)(=O)Nc2cc3c(cc2N2CCCCC2)n(C)c(=O)c(=O)n3C)cc1 | – | 50.1 µM (active)
83 | CCOC(=O)c1ccc(NC(=O)C2CCN(S(=O)(=O)c3ccc4c(c3)CCCC(=O)N4)CC2)cc1 | 0.948% (inactive) | –
84 | Cc1c(Cl)cccc1NC(=O)Cn1cc(C(=O)c2cccs2)c2ccccc21 | 1.68% (inactive) | –
85 | COC(=O)C(CC(=O)Nc1cc(C)ccc1C)Nc1ccccc1OC (stereo unspecified) | -24.7% (inactive) | –
86 | Cc1cccc(NC(=O)C(C)SCc2ccccc2)c1 (stereo unspecified) | -15.1% (inactive) | –
87 | Cc1cc(NC(=O)CC(C)C)cc(-c2nc3ncccc3o2)c1O | 1.96% (inactive) | –
88 | OCc1cnc(SCc2ccc(F)cc2)n1Cc1ccc(F)cc1 | -8.02% (inactive) | –
89 | CCc1cccc(C)c1NC(=O)CSc1nnc(-c2ccco2)n1N | 1.38% (inactive) | –
90 | COc1ccc(-c2c3c(=O)n(C)c(=O)n(C)c3cn2NC(C)=O)cc1 | 0% (inactive) | –
91 | CC(C)c1cc(CN2CCOCC2)cc(C(C)C)c1O | – | 3.98 µM (active)
92 | CC(NC(=O)c1cc2c(=O)n3ccccc3nc2n(C(C)C)c1=N)c1ccccc1 (stereo unspecified) | -1.78% (inactive) | –
93 | CC(C)Cn1c(C2CC(=O)N(c3ccccc3Cl)C2)nc2ccccc21 (stereo unspecified) | -1.77% (inactive) | –
94 | CC1=Nc2cc(C(=O)NCc3ccc(C)cc3)ccc2Sc2ccc(Cl)cc21 | -3.91% (inactive) | –
95 | COc1ccc(OC)c(CNC(=O)CN2C(=O)CCn3nc(-c4cn(C)c5ccccc45)cc32)c1 | -1.65% (inactive) | –
96 | O=C(CCN1C(=O)c2ccccc2C1=O)Nc1cccc(F)c1 | -6.14% (inactive) | –
